Experimental data published in PubChem BioAssay AID1159580 (chemical genetic matrix, 2015).
Screen size: about 5,500 compounds; about 2,000 (36%) were called active. Not shown: some 18% with an inconclusive outcome. Rule as the data show it: active = normalized growth mostly below about 0.91 (no sharp cut-off); inconclusive = no clear call, values can overlap the other calls; inactive = mostly above about 0.92. This is one part of the list.

Assay: chemical genetic growth profiling, strain panel (AID 1159580);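 also: tested at 20 µM; growth read once vehicle control cultures reached saturation at 30 °C; 1 = growth at the plate median or of vehicle wells; lower values mean less growth of the strain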
Conditions: growth OD
[1] = S. cerevisiae deletion strains, locus YCL061C, strain MRC1, active compounds read low
[2] = S. cerevisiae deletion strains, locus YHR030C, strain SLT2, active compounds read low
[3] = S. cerevisiae deletion strains, locus YJL187C, strain SWE1, active compounds read low

Measured: normalized growth

COc1cc(/C=C2\NC(=O)NC2=O)ccc1O
inactive: S. cerevisiae deletion strains, locus YAL013W, strain DEP1, active compounds read low 1 | S. cerevisiae deletion strains, locus YBR229C, strain ROT2, active compounds read low 0.965 | [1] 1 | S. cerevisiae deletion strains, locus YDL101C, strain DUN1, active compounds read low 0.982 | S. cerevisiae deletion strains, locus YDR150W, strain NUM1, active compounds read low 0.963 | S. cerevisiae deletion strains, locus YEL061C, strain CIN8, active compounds read low 0.956 | S. cerevisiae deletion strains, locus YGR078C, strain PAC10, active compounds read low 0.977 | [2] 0.873 | S. cerevisiae deletion strains, locus YHR087W, strain rtc3, active compounds read low 1.04 | [3] 0.982 | S. cerevisiae deletion strains, locus YJR043C, strain POL32, active compounds read low 0.997 | S. cerevisiae deletion strains, locus YJR075W, strain HOC1, active compounds read low 0.976 | S. cerevisiae deletion strains, locus YKL190W, strain CNB1, active compounds read low 0.986 | S. cerevisiae deletion strains, locus YLR039C, strain RIC1, active compounds read low 0.918 | S. cerevisiae deletion strains, locus YLR058C, strain SHM2 (second series), active compounds read low 0.98 | S. cerevisiae deletion strains, locus YLR085C, strain ARP6, active compounds read low 0.941 | S. cerevisiae deletion strains, locus YLR262C, strain YPT6, active compounds read low 0.945 | S. cerevisiae deletion strains, locus YML094W, strain GIM5, active compounds read low 0.989 | S. cerevisiae deletion strains, locus YMR219W, strain ESC1, active compounds read low 0.974 | S. cerevisiae deletion strains, locus YMR263W, strain SAP30, active compounds read low 0.998 | S. cerevisiae deletion strains, locus YMR307W, strain GAS1, active compounds read low 1.07 | S. cerevisiae deletion strains, locus YNL128W, strain TEP1, active compounds read low 0.993 | S. cerevisiae deletion strains, locus YNL153C, strain GIM3, active compounds read low 0.98 | S. cerevisiae deletion strains, locus YNL298W, strain CLA4 (second series), active compounds read low 0.968 | S. cerevisiae deletion strains, locus YNL322C, strain KRE1, active compounds read low 0.996 | S. cerevisiae deletion strains, locus YNR030W, strain Alg12, active compounds read low 1.01 | S. cerevisiae deletion strains, locus YPL055C, strain LGE1, active compounds read low 0.999 | S. cerevisiae deletion strains, locus YPL241C, strain CIN2, active compounds read low 0.975 | S. cerevisiae deletion strains, locus YPR135W, strain CTF4, active compounds read low 0.945 | S. cerevisiae strains, strain wild type, active compounds read low 0.948

COc1cc(O)c(C(=O)/C=C/c2ccc(OC)c(O)c2)c(OC)c1
active: S. cerevisiae deletion strains, locus YAL026C, strain drs2, active compounds read low 0.906 | S. cerevisiae deletion strains, locus YBR009C, strain hhf1, active compounds read low 0.846 | S. cerevisiae deletion strains, locus YBR023C, strain chs3, active compounds read low 0.912 | S. cerevisiae deletion strains, locus YDR195W, strain ref2 1.17 [resistant] | S. cerevisiae deletion strains, locus YDR392W, strain spt3, active compounds read low 0.413 | S. cerevisiae deletion strains, locus YER155C, strain BEM2 (second series), active compounds read low 0.765 | S. cerevisiae deletion strains, locus YGL253W, strain hxk2, active compounds read low 0.806 | S. cerevisiae deletion strains, locus YHR142W, strain chs7, active compounds read low 0.712 | S. cerevisiae deletion strains, locus YJL095W, strain BCK1 (second series), active compounds read low 0.86 | S. cerevisiae deletion strains, locus YJL129C, strain trk1, active compounds read low 0.852 | S. cerevisiae deletion strains, locus YJL164C, strain tpk1, active compounds read low 0.842 | S. cerevisiae deletion strains, locus YJL166W, strain qcr8, active compounds read low 0.799 | [3] 0.914 | S. cerevisiae deletion strains, locus YKL160W, strain elf1, active compounds read low 0.893 | S. cerevisiae deletion strains, locus YLL001W, strain dnm1, active compounds read low 0.891 | S. cerevisiae deletion strains, locus YLL026W, active compounds read low 0.857 | S. cerevisiae deletion strains, locus YLR027C, strain aat2, active compounds read low 0.841 | S. cerevisiae deletion strains, locus YLR221C, strain rsa3, active compounds read low 0.79 | S. cerevisiae deletion strains, locus YLR258W, strain gsy2, active compounds read low 0.903 | S. cerevisiae deletion strains, locus YLR262C, strain YPT6 (second series), active compounds read low 0.752 | S. cerevisiae deletion strains, locus YLR320W, strain mms22, active compounds read low 0.793 | S. cerevisiae deletion strains, locus YML120C, strain ndi1, active compounds read low 0.828 | S. cerevisiae deletion strains, locus YMR058W, strain fet3, active compounds read low 0.847 | S. cerevisiae deletion strains, locus YMR205C, strain PFK2, active compounds read low 0.845 | S. cerevisiae deletion strains, locus YNL071W, strain lat1, active compounds read low 0.566 | S. cerevisiae deletion strains, locus YOR070C, strain gyp1, active compounds read low 0.895 | S. cerevisiae deletion strains, locus YOR083W, strain WHI5, active compounds read low 0.859 | S. cerevisiae deletion strains, locus YOR106W, strain vam3, active compounds read low 0.822 | S. cerevisiae deletion strains, locus YOR290C, strain snf2, active compounds read low 0.751 | S. cerevisiae deletion strains, locus YPL051W, strain arl3, active compounds read low 0.856 | S. cerevisiae deletion strains, locus YPL078C, strain atp4, active compounds read low 0.796
inactive: S. cerevisiae deletion strains, locus YAL021C, strain ccr4, active compounds read low 0.994 | S. cerevisiae deletion strains, locus YAL030W, strain snc1, active compounds read low 0.961 | S. cerevisiae deletion strains, locus YBL061C, strain skt5, active compounds read low 0.939 | S. cerevisiae deletion strains, locus YBR171W, strain sec66, active compounds read low 0.993 | S. cerevisiae deletion strains, locus YBR231C, strain swc5, active compounds read low 0.925 | S. cerevisiae deletion strains, locus YBR279W, strain paf1, active compounds read low 0.965 | S. cerevisiae deletion strains, locus YCL011C, strain gbp2, active compounds read low 0.91 | S. cerevisiae deletion strains, locus YCL016C, strain dcc1, active compounds read low 0.971 | [1] 0.954 | S. cerevisiae deletion strains, locus YCL069W, strain vba3, active compounds read low 0.946 | S. cerevisiae deletion strains, locus YCR088W, strain abp1, active compounds read low 0.995 | S. cerevisiae deletion strains, locus YDL005C, strain med2, active compounds read low 1.01 | S. cerevisiae deletion strains, locus YDL040C, strain nat1, active compounds read low 1.01 | S. cerevisiae deletion strains, locus YDR001C, strain nth1, active compounds read low 0.992 | S. cerevisiae deletion strains, locus YDR069C, strain doa4, active compounds read low 1.06 | S. cerevisiae deletion strains, locus YDR137W, strain rgp1, active compounds read low 0.912 | S. cerevisiae deletion strains, locus YDR159W, strain sac3, active compounds read low 0.929 | S. cerevisiae deletion strains, locus YDR297W, strain sur2, active compounds read low 1.01 | S. cerevisiae deletion strains, locus YDR334W, strain swr1, active compounds read low 0.983 | S. cerevisiae deletion strains, locus YDR335W, strain msn5, active compounds read low 0.935 | S. cerevisiae deletion strains, locus YEL003W, strain gim4, active compounds read low 0.927 | S. cerevisiae deletion strains, locus YEL037C, strain rad23, active compounds read low 0.988 | S. cerevisiae deletion strains, locus YEL061C, strain CIN8 (second series), active compounds read low 0.918 | S. cerevisiae deletion strains, locus YER015W, strain faa2, active compounds read low 0.956 | S. cerevisiae deletion strains, locus YER016W, strain bim1, active compounds read low 1.02 | S. cerevisiae deletion strains, locus YER111C, strain swi4, active compounds read low 0.98 | S. cerevisiae deletion strains, locus YFR010W, strain ubp6, active compounds read low 0.959 | S. cerevisiae deletion strains, locus YGL167C, strain pmr1, active compounds read low 1.02 | S. cerevisiae deletion strains, locus YGL173C, strain kem1, active compounds read low 0.939 | S. cerevisiae deletion strains, locus YGL227W, strain vid30, active compounds read low 0.96 | S. cerevisiae deletion strains, locus YGL240W, strain doc1, active compounds read low 0.946 | S. cerevisiae deletion strains, locus YHR013C, strain ard1, active compounds read low 1.02 | S. cerevisiae deletion strains, locus YHR027C, strain rpn1, active compounds read low 0.987 | [2] 0.922 | S. cerevisiae deletion strains, locus YHR079C, strain IRE1, active compounds read low 0.943 | S. cerevisiae deletion strains, locus YJL092W, strain hpr5, active compounds read low 0.957 | S. cerevisiae deletion strains, locus YJL095W, strain BCK1, active compounds read low 0.941 | S. cerevisiae deletion strains, locus YJL115W, strain asf1, active compounds read low 1 | S. cerevisiae deletion strains, locus YJL154C, strain vps35, active compounds read low 1.02 | S. cerevisiae deletion strains, locus YJR066W, strain TOR1, active compounds read low 0.897 | S. cerevisiae deletion strains, locus YKR026C, strain gcn3, active compounds read low 0.992 | S. cerevisiae deletion strains, locus YKR091W, strain srl3, active compounds read low 1.01 | S. cerevisiae deletion strains, locus YLL041C, strain sdh2, active compounds read low 1.01 | S. cerevisiae deletion strains, locus YLR113W, strain HOG1, active compounds read low 0.982 | S. cerevisiae deletion strains, locus YLR342W, strain FKS1, active compounds read low 1 | S. cerevisiae deletion strains, locus YLR357W, strain rsc2, active compounds read low 0.933 | S. cerevisiae deletion strains, locus YLR370C, strain arc18, active compounds read low 0.944 | S. cerevisiae deletion strains, locus YLR384C, strain iki3, active compounds read low 1.03 | S. cerevisiae deletion strains, locus YMR125W, strain sto1, active compounds read low 0.9 | S. cerevisiae deletion strains, locus YMR129W, active compounds read low 0.992 | S. cerevisiae deletion strains, locus YMR231W, strain pep5, active compounds read low 0.98 | S. cerevisiae deletion strains, locus YNL183C, strain NPR1, active compounds read low 0.958 | S. cerevisiae deletion strains, locus YNL209W, strain ssb2, active compounds read low 1.01 | S. cerevisiae deletion strains, locus YNL248C, strain rpa49, active compounds read low 0.909 | S. cerevisiae deletion strains, locus YNL322C, strain KRE1 (second series), active compounds read low 0.997 | S. cerevisiae deletion strains, locus YNR049C, strain mso1, active compounds read low 0.997 | S. cerevisiae deletion strains, locus YOR001W, strain rrp6, active compounds read low 0.905 | S. cerevisiae deletion strains, locus YOR080W, strain dia2, active compounds read low 1.01 | S. cerevisiae deletion strains, locus YOR231W, strain MKK1, active compounds read low 0.931 | S. cerevisiae deletion strains, locus YOR265W, strain rbl2, active compounds read low 0.988 | S. cerevisiae deletion strains, locus YOR270C, strain vph1, active compounds read low 0.833 | S. cerevisiae deletion strains, locus YPL106C, strain sse1, active compounds read low 0.929 | S. cerevisiae deletion strains, locus YPL240C, strain hsp82, active compounds read low 0.976 | S. cerevisiae deletion strains, locus YPL256C, strain CLN2, active compounds read low 0.942
